# Experimental data taken from PubChem BioAssay (NCATS).
# Several values for one entry are separate records, joined by “and”; a condition that tells them apart may be missing. Identical values can stand only once. Results filed as inconclusive are left out. The source holds several records for some structures; these can differ, active in one and inactive in another. Activity calls are given as the source filed them. The call rests on the fitted dose curve; in most records, active means well fitted curve in the direction sought with a large enough effect; inconclusive means small, poorly fitted or top-dose-only effect, or another doubt; inactive means no such curve, though single readings can be large; an effect the other way counts as inactive or inconclusive.
# Assays:
# [1] = P-glycoprotein substrates identified in KB-8-5-11 adenocarcinoma cell line, qHTS therapeutic library screen (AID 1346987); further: nearly all actives have a fitted effect of over 65% in size
# In short: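 Steps: plate 500 KB-8-5-11 cells/well in DMEM + 10% FCS (colchicine removed); pin compounds in dose-response; incubate 72 h, 37 degree C, 5% CO2; add CellTiter-Glo, 5 min; read luminescence.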
# [2] = qHTS of pediatric cancer cell lines to identify multiple opportunities for drug repurposing: Primary screen for TC32 cells (AID 1347089); further: nearly all actives have a fitted effect of over 60% in size
# In short: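 Measured quantity: luminescence from CellTiter-Glo, reflecting metabolically active TC32 cells following 48 h of compound. Curves came straight from multi-point titrations, with 8 or 11 points in primary and 11 in confirmatory screening.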
# [3] = qHTS of pediatric cancer cell lines to identify multiple opportunities for drug repurposing: Primary screen for SJ-GBM2 cells (AID 1347091)
# In short: (§1)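 Eight- or eleven-point concentration series, 48 h treatment at 37 degrees C in growth media; readout CellTiter-Glo luminescence. Potency and efficacy were taken from the concentration-response curves.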
# [4] = qHTS of pediatric cancer cell lines to identify multiple opportunities for drug repurposing: Primary screen for A673 cells (AID 1347092); further: nearly all actives have a fitted effect of over 45% in size
# In short: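 Cells are plated, rested 5 h, dosed by pintool, incubated 48 h, then lysed with CellTiter-Glo and read by luminescence. DMSO is the neutral control; bortezomib at 2.3 uM final is the positive control.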
# [5] = qHTS of pediatric cancer cell lines to identify multiple opportunities for drug repurposing: Primary screen for SK-N-MC cells (AID 1347093)
# In short: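 Metabolically active cells were quantified by ATP-dependent luminescence (CellTiter-Glo, 15 min at room temperature) following 48 h treatment. Cells had been plated at 500-1,000 per well and settled for 5 h beforehand.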
# [6] = qHTS of pediatric cancer cell lines to identify multiple opportunities for drug repurposing: Primary screen for BT-37 cells (AID 1347094)
# In short: (§2)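 Viability was measured as metabolically active cells after 48 hours of treatment, read by CellTiter-Glo luminescence. Compounds were tested at multiple final concentrations, giving concentration-response curves.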
# [7] = qHTS of pediatric cancer cell lines to identify multiple opportunities for drug repurposing: Primary screen for NB-EBc1 cells (AID 1347095)
# In short: as §2
# [8] = qHTS of pediatric cancer cell lines to identify multiple opportunities for drug repurposing: Primary screen for Saos-2 cells (AID 1347097); further: nearly all actives have a fitted effect of over 40% in size
# In short: as §2
# [9] = qHTS of pediatric cancer cell lines to identify multiple opportunities for drug repurposing: Primary screen for NB1643 cells (AID 1347099); further: nearly all actives have a fitted effect of over 50% in size
# In short: as §2
# [10] = qHTS of pediatric cancer cell lines to identify multiple opportunities for drug repurposing: Primary screen for LAN-5 cells (AID 1347100)
# In short: (§3)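 Cells (500-1,000/well) in growth media were settled 5 h at 37 degrees C, then given compounds for 48 h. Viability was read as CellTiter-Glo luminescence. Primary runs used MIPE at 11 points (0.78 nM-46 µM) and NPC at 8 points (0.59 nM-46 µM); follow-ups used 11 points.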
# [11] = qHTS of pediatric cancer cell lines to identify multiple opportunities for drug repurposing: Primary screen for BT-12 cells (AID 1347101); further: nearly all actives have a fitted effect of over 25% in size
# In short: (§4)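 Cells (500-1,000/well) rested 5 h, then received compounds for 48 h; metabolically active cells were measured by CellTiter-Glo luminescence. Final concentrations spanned up to 46 µM (MIPE, 11-point) or 0.59 nM-46 µM (NPC, 8-point) in primary screens, 11-point in follow-ups.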
# [12] = qHTS of pediatric cancer cell lines to identify multiple opportunities for drug repurposing: Primary screen for Rh18 cells (AID 1347102); further: nearly all actives have a fitted effect of over 65% in size
# In short: as §3
# [13] = qHTS of pediatric cancer cell lines to identify multiple opportunities for drug repurposing: Primary screen for DAOY cells (AID 1347090); further: nearly all actives have a fitted effect of over 55% in size
# In short: as §1
# [14] = qHTS of pediatric cancer cell lines to identify multiple opportunities for drug repurposing: Primary screen for U-2 OS cells (AID 1347096); further: nearly all actives have a fitted effect of over 50% in size
# In short: as §3
# [15] = qHTS of pediatric cancer cell lines to identify multiple opportunities for drug repurposing: Primary screen for SK-N-SH cells (AID 1347098); further: nearly all actives have a fitted effect of over 65% in size
# In short: as §4
# Potency means the concentration at half of the fitted maximal effect.
SMILES,Potency [1],Potency [2],Potency [3],Potency [4],Potency [5],Potency [6],Potency [7],Potency [8],Potency [9],Potency [10],Potency [11],Potency [12],Potency [13],Potency [14],Potency [15]
COc1ccc(S(=O)(=O)Nc2cccnc2Nc2ccc(O)cc2)cc1,418 nM (active) and 920 nM (active),8290 nM (active),23.5 nM (active),235 nM (active),296 nM (active),344 nM (active),16.6 nM (active),235 nM (active),inactive,46.9 nM (active),432 nM (active),inactive,–,–,–
CNC(=O)Nc1ccc(-c2nc(N3CC4CCC(C3)O4)c3cnn(C4CCC5(CC4)OCCO5)c3n2)cc1,14.8 nM (active) and 184 nM (active),26.2 nM (active),29.6 nM (active),372 nM (active),2.6 nM (active),30.6 nM (active),132 nM (active),209 nM (active),inactive,6620 nM (active),–,93.5 nM (active),29.6 nM (active),–,–
NC(=O)Nc1cc(-c2ccc(CN3CCOCC3)cc2)sc1C(N)=O,1.48 µM (active),523 nM (active),–,5900 nM (active),105 nM (active),21700 nM (active),235 nM (active),–,29.6 nM (active),33.2 nM (active),24300 nM (active),–,–,18700 nM (active),1360 nM (active)
Cn1cc(CNCC2CCN(c3ncc(C(=O)NO)cn3)CC2)c2ccccc21,1.05 µM (active),415 nM (active),74.3 nM (active),74.3 nM (active),66.2 nM (active),–,93.5 nM (active),148 nM (active),148 nM (active),52.6 nM (active),193 nM (active),37.2 nM (active),235 nM (active),469 nM (active),121 nM (active)
Cn1cnc2c(F)c(Nc3ccc(Br)cc3F)c(C(=O)NOCCO)cc21,inactive,inactive,inactive,inactive,inactive,inactive,–,inactive,inactive,–,–,inactive,inactive,–,–
CN(C)CC(=O)N1CCC(c2ccc(NC(=O)c3ncc(C#N)[nH]3)c(C3=CCCCC3)c2)CC1,inactive,inactive,18700 nM (active),18700 nM (active),1660 nM (active),–,23500 nM (active),18700 nM (active),18700 nM (active),16600 nM (active),30600 nM (active),23500 nM (active),–,–,1210 nM (active)
CCOC(=O)C1=C(C)NC(=S)NC1c1cccc(O)c1 (stereo not drawn),4.18 µM (active),1310 nM (active),37.2 nM (active),46.9 nM (active),264 nM (active),–,–,–,inactive,187 nM (active),137 nM (active),inactive,469 nM (active),inactive,–
C[C@H]1[C@@H](OC(=O)CCC(=O)O)O[C@@H]2O[C@@]3(C)CC[C@@H]4[C@H](C)CC[C@@H]1[C@@]24OO3,16.6 µM (active),14700 nM (active),–,5900 nM (active),935 nM (active),3850 nM (active),1660 nM (active),–,4180 nM (active),3320 nM (active),1220 nM (active),14800 nM (active),11800 nM (active),inactive,13600 nM (active)
COc1cc(C)c(C=CC(C)=CC=CC(C)=CC(=O)O)c(C)c1C,inactive,inactive,inactive,inactive,18700 nM (active),–,inactive,inactive,inactive,–,–,inactive,–,inactive,inactive
CC(C)C[C@H](NC(=O)[C@@H](NC(=O)c1cccc(-c2ccccc2)n1)[C@@H](C)O)B(O)O,833 nM (active) and 820 nM (active),466 nM (active),41.8 nM (active),187 nM (active),23.5 nM (active),–,83.3 nM (active),5900 nM (active),74.3 nM (active),33.2 nM (active),68.5 nM (active),46.9 nM (active),59 nM (active),148 nM (active),60.7 nM (active)
CCCNS(=O)(=O)Nc1ncnc(OCCOc2ncc(Br)cn2)c1-c1ccc(Br)cc1,inactive,inactive,inactive,inactive,–,inactive,inactive,inactive,–,inactive,–,inactive,inactive,inactive,inactive
CC(=O)N[C@@H]1[C@H](O[C@@H]2c3ccc(c(Cl)c3)Oc3cc4cc(c3O[C@H]3O[C@H](CO)[C@@H](O)[C@H](O)[C@H]3NC(=O)CCCCCCCC(C)C)Oc3ccc(cc3Cl)C[C@H]3NC(=O)[C@H](N)c5ccc(O)c(c5)Oc5cc(O)cc(c5)[C@H](NC3=O)C(=O)N[C@H]4C(=O)N[C@H]3C(=O)N[C@@H]2C(=O)N[C@@H](C(=O)O)c2cc(O)cc(O[C@H]4O[C@H](CO)[C@@H](O)[C@H](O)[C@H]4O)c2-c2cc3ccc2O)O[C@H](CO)[C@@H](O)[C@@H]1O,inactive,inactive,inactive,inactive,inactive,–,inactive,–,inactive,inactive,inactive,inactive,inactive,inactive,inactive
CC(=O)O[C@H]1C[C@@H]2CC[C@H]3[C@H]4C[C@H]([N+]5(C)CCCCC5)[C@@H](OC(C)=O)[C@@]4(C)CC[C@@H]3[C@@]2(C)C[C@H]1N1CCCCC1,inactive,inactive,inactive,–,–,inactive,inactive,–,inactive,inactive,inactive,inactive,–,inactive,inactive
NC(=O)c1cccc(-c2cccc(OC(=O)NC3CCCCC3)c2)c1,inactive,inactive,–,–,inactive,inactive,inactive,inactive,inactive,inactive,inactive,inactive,inactive,inactive,inactive
C[C@H](O)[C@@H]1C(=O)N2C(C(=O)O)=C(S[C@@H]3CN[C@H](CNS(N)(=O)=O)C3)[C@@H](C)[C@@H]12,inactive,inactive,–,inactive,–,inactive,inactive,inactive,inactive,inactive,inactive,inactive,inactive,inactive,–
COc1cc2c(cc1O)CCC1C2CC[C@@]2(C)C1CC[C@@H]2O (stereo partly drawn),1.32 µM (active),18600 nM (active),833 nM (active),3720 nM (active),6620 nM (active),–,–,1050 nM (active),–,inactive,–,–,–,inactive,–
C[C@H](NC(=O)C(C#N)=Cc1cccc(Br)n1)c1ccccc1,20.9 µM (active),inactive,2960 nM (active),14800 nM (active),11800 nM (active),–,–,–,16600 nM (active),16600 nM (active),–,–,–,–,–
COc1ccc(Nc2cc(-c3cnc(N)nc3)nc(N3CCOCC3)n2)cn1,1.48 µM (active),4660 nM (active),4180 nM (active),5900 nM (active),372 nM (active),13700 nM (active),–,1180 nM (active),2960 nM (active),4180 nM (active),21700 nM (active),6620 nM (active),4690 nM (active),14800 nM (active),7640 nM (active)
CC(C)c1cc(C(C)C)c(CC(=O)NS(=O)(=O)Oc2c(C(C)C)cccc2C(C)C)c(C(C)C)c1,7.31 µM (active),inactive,11800 nM (active),–,–,24300 nM (active),14800 nM (active),18700 nM (active),16600 nM (active),–,–,inactive,–,inactive,inactive
CN(CC(=O)N(Cc1ccc(C2CCCCC2)cc1)c1ccc(C(=O)O)c(O)c1)S(=O)(=O)c1c(F)c(F)c(F)c(F)c1F,inactive,inactive,11800 nM (active),9350 nM (active),1480 nM (active),17200 nM (active),26400 nM (active),16600 nM (active),20900 nM (active),23500 nM (active),–,–,–,–,21500 nM (active)
CCCCCCCN(CC)CCCC(O)c1ccc(NS(C)(=O)=O)cc1 (stereo not drawn),inactive,inactive,–,–,inactive,–,–,–,inactive,–,inactive,inactive,inactive,inactive,inactive
O=C1c2c(O)cccc2[C@@H]([C@@H]2O[C@H](CO)[C@@H](O)[C@H](O)[C@H]2O)c2cc(CO)cc(O)c21,inactive,inactive,inactive,inactive,11800 nM (active),inactive,–,inactive,–,inactive,inactive,inactive,inactive,inactive,inactive
COc1ccc2c(c1OC)C(=O)OC2[C@H]1c2c(cc3c(c2OC)OCO3)CCN1C (stereo partly drawn),1.87 µM (active),1040 nM (active),132 nM (active),74.3 nM (active),83.3 nM (active),–,372 nM (active),235 nM (active),1180 nM (active),–,1090 nM (active),inactive,469 nM (active),–,–
C=C1C(=CC=C2CCC[C@]3(C)[C@@H]([C@H](C)CCCC(C)(C)O)CC[C@@H]23)C[C@@H](O)C[C@@H]1O,inactive,16500 nM (active),–,1480 nM (active),1480 nM (active),6850 nM (active),2960 nM (active),14800 nM (active),2350 nM (active),1660 nM (active),6850 nM (active),5260 nM (active),4690 nM (active),18700 nM (active),3830 nM (active)
Nc1nc(N)c2nc(-c3cccc(O)c3)c(-c3cccc(O)c3)nc2n1,11.8 µM (active),18600 nM (active),8330 nM (active),2350 nM (active),1480 nM (active),–,–,–,5900 nM (active),11800 nM (active),21700 nM (active),–,7430 nM (active),23500 nM (active),19200 nM (active)
Nc1ccc(C(=O)Nc2cccc(-c3nc(N4CCOCC4)c4oc5ncccc5c4n3)c2)cn1,inactive and 9.2 µM (active),inactive,3720 nM (active),14800 nM (active),1180 nM (active),13700 nM (active),2350 nM (active),8330 nM (active),2350 nM (active),6620 nM (active),–,14800 nM (active),–,18700 nM (active),–
N#CC(=C(O)c1ccc(Cl)cc1Cl)c1nc2cc(Cl)ccc2c(=O)[nH]1,inactive,inactive,inactive,inactive,–,inactive,–,–,20900 nM (active),inactive,inactive,inactive,inactive,inactive,inactive
